# Reference: the supplement of paper PMC11732987, “Enantioselective OTUD7B fragment discovery through chemoproteomics screening and high-throughput optimisation” (Communications Chemistry, 2025)
# Values without a mark were called inactive.
# Legend:
# Experiment in all cases: log2 ratio of Biotin-Ahx-Ub-VS probe labelling (fragment/DMSO); higher = less target engagement (more negative = stronger competition), active = hit call of the paper (q ≤ 0.05, log2 ratio ≤ -1)
# Conditions in all cases: compound concentration: 200 uM; treatment time: 3 h
# [1] = target: T1, OTUD6B (UniProt Q8N6M0)
# T1 sequence (whole entry): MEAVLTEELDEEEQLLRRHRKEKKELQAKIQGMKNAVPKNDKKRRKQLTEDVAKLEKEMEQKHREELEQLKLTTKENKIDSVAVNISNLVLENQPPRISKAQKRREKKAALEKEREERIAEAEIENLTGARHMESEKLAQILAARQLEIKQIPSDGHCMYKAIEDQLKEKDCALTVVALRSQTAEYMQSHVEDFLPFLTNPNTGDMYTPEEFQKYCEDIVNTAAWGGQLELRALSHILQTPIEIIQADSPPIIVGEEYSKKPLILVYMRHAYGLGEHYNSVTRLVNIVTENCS
# Summary of the method: (§1)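 The table lists average log2 ratios of fragment over vehicle, from an unpaired t-test on global-median-normalised Spectronaut label-free quantities. Proteins with ≥2 unique peptides were used. Samples were HEK293T lysate (495 µg) treated in triplicate with fragment at 200 µM or vehicle for 3 h, then with Biotin-Ahx-Ub-VS (0.5 µM final) for 1 h, with labelled DUBs NeutrAvidin-enriched and run by diaPASEF LC-MS/MS.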
# [2] = target: T2, OTUD7B (UniProt Q6GQQ9)
# T2 sequence (whole entry): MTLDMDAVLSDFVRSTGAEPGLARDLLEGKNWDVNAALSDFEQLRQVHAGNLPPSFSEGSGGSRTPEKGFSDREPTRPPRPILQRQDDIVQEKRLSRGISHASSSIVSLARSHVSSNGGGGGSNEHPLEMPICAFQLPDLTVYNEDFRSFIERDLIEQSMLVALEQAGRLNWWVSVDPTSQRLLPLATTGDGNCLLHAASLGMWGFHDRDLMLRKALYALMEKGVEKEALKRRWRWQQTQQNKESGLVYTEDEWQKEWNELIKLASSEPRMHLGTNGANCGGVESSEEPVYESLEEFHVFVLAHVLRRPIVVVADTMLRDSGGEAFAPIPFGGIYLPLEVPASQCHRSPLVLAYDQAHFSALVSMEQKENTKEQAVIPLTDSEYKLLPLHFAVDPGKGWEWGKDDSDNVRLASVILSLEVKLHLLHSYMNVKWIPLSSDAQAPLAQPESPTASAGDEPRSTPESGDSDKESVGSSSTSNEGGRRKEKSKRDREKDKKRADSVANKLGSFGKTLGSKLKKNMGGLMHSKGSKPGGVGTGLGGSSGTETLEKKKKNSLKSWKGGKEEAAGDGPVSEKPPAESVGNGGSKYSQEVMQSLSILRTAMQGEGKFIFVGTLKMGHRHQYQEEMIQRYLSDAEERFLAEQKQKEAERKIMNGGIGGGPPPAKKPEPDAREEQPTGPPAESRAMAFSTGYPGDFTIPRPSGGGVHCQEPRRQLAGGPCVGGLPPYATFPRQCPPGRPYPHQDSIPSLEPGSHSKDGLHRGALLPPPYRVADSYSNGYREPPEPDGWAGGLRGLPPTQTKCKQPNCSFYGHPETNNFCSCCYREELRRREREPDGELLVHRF
# Summary of the method: as §1
# [3] = target: PRPF8 (UniProt Q6P2Q9)
# Summary of the method: as §1
# [4] = target: T3, PSMD7 (UniProt P51665)
# T3 sequence (whole entry): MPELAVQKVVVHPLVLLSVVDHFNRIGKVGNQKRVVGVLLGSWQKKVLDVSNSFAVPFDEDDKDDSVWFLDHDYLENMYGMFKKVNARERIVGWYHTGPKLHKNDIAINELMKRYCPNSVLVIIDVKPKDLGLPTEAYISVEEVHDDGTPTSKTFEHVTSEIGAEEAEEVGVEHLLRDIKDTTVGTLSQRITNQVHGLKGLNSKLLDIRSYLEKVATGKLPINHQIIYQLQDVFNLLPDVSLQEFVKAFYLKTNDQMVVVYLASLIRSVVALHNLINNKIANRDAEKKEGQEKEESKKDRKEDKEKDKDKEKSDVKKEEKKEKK
# Summary of the method: as §1
# [5] = target: UCHL1 (UniProt P09936)
# Sequence of UCHL1 (P09936 whole entry, looked up): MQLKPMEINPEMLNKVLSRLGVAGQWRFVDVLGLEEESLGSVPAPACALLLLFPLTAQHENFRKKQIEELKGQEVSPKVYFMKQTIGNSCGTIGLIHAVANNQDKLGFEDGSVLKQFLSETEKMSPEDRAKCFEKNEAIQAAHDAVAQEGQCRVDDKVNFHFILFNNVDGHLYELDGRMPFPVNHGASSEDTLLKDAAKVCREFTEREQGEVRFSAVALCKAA
# Summary of the method: as §1
# [6] = target: T4, UCHL3 (UniProt P15374)
# T4 sequence (whole entry): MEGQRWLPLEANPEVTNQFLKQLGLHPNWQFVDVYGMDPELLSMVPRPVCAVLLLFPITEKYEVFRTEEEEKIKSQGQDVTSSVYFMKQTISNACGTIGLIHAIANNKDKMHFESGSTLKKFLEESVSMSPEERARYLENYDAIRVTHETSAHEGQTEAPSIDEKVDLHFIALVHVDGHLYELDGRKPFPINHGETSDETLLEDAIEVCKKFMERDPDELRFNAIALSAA
# Summary of the method: as §1
# [7] = target: T5, UCHL5 (UniProt Q9Y5K5)
# T5 sequence (whole entry): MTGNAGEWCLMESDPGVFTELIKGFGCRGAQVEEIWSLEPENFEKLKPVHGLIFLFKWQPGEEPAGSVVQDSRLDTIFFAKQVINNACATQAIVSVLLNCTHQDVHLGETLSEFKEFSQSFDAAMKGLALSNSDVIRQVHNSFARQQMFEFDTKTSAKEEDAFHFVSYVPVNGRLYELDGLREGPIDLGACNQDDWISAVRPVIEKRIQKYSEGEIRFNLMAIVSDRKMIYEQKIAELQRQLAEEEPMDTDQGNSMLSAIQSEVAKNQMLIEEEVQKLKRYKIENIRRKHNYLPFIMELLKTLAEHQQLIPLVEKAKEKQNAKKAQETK
# Summary of the method: as §1
# [8] = target: USP10 (UniProt Q14694)
# Sequence of USP10 (Q14694 whole entry): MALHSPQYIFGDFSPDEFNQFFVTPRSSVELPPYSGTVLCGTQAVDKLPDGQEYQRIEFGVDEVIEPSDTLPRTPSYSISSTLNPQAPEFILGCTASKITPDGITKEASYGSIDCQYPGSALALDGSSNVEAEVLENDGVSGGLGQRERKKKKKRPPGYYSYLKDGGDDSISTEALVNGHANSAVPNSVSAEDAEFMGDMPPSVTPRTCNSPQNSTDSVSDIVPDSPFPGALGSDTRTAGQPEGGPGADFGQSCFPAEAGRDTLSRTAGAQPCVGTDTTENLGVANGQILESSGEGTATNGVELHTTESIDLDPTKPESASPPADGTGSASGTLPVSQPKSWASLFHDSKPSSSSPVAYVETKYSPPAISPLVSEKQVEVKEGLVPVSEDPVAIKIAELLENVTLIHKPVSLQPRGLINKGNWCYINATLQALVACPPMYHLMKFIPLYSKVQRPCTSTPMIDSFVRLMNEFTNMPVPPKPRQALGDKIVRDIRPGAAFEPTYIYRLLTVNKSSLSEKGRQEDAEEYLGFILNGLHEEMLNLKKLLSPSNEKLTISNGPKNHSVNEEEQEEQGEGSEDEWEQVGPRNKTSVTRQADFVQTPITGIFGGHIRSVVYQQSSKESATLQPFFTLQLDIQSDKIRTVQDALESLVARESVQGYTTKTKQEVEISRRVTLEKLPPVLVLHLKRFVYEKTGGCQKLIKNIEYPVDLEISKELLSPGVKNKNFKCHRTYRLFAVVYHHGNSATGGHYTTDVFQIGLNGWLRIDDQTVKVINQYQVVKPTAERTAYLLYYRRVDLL
# Summary of the method: as §1
# [9] = target: T6, USP15 (UniProt Q9Y4E8)
# T6 sequence (whole entry): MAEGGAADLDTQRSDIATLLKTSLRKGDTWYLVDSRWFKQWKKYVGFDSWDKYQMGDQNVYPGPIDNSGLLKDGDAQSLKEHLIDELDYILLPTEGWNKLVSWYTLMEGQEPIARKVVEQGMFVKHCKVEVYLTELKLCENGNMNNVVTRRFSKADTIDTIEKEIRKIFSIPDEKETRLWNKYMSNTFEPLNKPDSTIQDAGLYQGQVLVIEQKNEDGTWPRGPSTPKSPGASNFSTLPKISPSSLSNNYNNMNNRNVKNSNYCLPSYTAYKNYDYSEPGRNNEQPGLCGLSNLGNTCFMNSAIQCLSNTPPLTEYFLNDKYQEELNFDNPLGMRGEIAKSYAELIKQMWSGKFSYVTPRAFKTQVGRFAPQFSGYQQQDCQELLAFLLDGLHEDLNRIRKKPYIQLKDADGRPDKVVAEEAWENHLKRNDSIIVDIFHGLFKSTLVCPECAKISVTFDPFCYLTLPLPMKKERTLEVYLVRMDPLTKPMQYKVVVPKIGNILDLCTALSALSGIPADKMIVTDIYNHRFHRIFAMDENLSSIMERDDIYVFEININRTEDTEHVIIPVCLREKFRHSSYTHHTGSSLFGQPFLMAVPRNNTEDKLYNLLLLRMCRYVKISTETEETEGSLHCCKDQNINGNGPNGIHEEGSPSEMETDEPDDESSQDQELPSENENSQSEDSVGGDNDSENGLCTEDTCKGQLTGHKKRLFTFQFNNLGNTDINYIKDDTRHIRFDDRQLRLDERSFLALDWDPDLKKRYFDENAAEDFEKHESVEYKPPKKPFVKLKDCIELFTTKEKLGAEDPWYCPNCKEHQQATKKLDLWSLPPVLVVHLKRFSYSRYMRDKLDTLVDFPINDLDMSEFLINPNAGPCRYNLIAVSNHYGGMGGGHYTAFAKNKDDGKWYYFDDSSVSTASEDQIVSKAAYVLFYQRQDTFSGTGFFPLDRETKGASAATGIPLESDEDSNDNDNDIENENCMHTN
# Summary of the method: as §1
# [10] = target: USP16 (UniProt Q9Y5T5)
# Sequence of USP16 (Q9Y5T5 whole entry, looked up): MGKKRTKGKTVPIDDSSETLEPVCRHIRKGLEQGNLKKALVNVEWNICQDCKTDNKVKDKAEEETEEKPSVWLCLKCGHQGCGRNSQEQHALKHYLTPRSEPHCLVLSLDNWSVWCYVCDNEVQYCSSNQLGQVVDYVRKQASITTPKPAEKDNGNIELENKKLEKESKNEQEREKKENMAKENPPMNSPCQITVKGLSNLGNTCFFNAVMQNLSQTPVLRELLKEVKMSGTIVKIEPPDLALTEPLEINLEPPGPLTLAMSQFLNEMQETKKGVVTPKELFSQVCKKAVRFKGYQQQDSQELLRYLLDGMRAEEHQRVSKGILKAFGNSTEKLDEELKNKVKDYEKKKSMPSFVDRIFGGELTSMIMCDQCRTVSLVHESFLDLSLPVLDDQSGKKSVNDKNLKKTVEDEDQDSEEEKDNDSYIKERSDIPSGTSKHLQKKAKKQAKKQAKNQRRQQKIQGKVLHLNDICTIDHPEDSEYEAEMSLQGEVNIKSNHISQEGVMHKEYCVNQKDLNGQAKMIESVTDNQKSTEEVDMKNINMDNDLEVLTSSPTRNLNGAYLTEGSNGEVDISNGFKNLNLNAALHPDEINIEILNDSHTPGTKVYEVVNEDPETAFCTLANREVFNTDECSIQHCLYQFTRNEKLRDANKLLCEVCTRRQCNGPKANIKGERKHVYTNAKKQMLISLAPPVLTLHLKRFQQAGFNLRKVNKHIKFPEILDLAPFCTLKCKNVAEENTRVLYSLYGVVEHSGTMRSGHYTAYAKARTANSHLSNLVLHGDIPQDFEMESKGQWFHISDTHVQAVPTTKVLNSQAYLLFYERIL
# Summary of the method: as §1
compound,measurement,setting,value
Cl.Cn1c(CNC(=O)CCl)nc2cccnc21,log2 ratio of Biotin-Ahx-Ub-VS probe labelling,[1],-0.213
same,log2 ratio of Biotin-Ahx-Ub-VS probe labelling,[2],-0.356
same,log2 ratio of Biotin-Ahx-Ub-VS probe labelling,[3],-0.144
same,log2 ratio of Biotin-Ahx-Ub-VS probe labelling,[4],-0.0899
same,log2 ratio of Biotin-Ahx-Ub-VS probe labelling,[5],-1.17 (active)
same,log2 ratio of Biotin-Ahx-Ub-VS probe labelling,[6],0.177
same,log2 ratio of Biotin-Ahx-Ub-VS probe labelling,[7],-0.302
same,log2 ratio of Biotin-Ahx-Ub-VS probe labelling,[8],-0.0558
same,log2 ratio of Biotin-Ahx-Ub-VS probe labelling,[9],-0.177
same,log2 ratio of Biotin-Ahx-Ub-VS probe labelling,[10],-0.246
